In paper PMC7862700, “An all-to-all approach to the identification of sequence-specific readers for epigenetic DNA modifications on cytosine”:

The sequences below were run against T1, ELF3 (Homo sapiens, UniProt P78545 1-371) (assay: DAPPL (digital affinity profiling via proximity ligation, sequencing); 10 mM Tris-HCl pH 7.5, 50 mM NaCl, 1 mM DTT, 4% glycerol, room temperature, 30 min; GST-TFs on glutathione beads, 16-mer random dsDNA library, 0.1% formaldehyde crosslink after washing; high values mean tight binding). Settings: protein: recombinant; tags: N-terminal GST; dsDNA, one strand shown.
T1 sequence: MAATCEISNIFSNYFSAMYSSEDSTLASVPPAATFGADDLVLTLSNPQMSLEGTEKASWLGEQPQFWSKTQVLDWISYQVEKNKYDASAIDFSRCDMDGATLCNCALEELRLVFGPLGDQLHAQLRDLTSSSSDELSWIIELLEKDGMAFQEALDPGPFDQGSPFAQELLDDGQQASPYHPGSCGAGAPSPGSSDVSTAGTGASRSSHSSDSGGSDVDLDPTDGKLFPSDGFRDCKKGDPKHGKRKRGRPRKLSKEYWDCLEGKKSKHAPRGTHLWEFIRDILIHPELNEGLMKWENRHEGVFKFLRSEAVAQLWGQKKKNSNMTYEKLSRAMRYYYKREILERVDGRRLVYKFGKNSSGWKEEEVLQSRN
How it was run: (§1)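 Human transcription factors fused to GST were expressed in yeast, captured on glutathione beads, given DNA barcodes and pooled with a GST-only negative control. Pools were incubated with 200 nmole of a 16-mer random double-stranded DNA library in Tris/NaCl/DTT/glycerol buffer at room temperature for 30 min. They were then washed, crosslinked with 0.1% formaldehyde, proximity-ligated (BsaI/T4 ligase, 1 h, 37 °C), PCR-amplified and sequenced on an Illumina NextSeq500. Binding signal is each 6-mer's read frequency for a factor divided by its frequency for the GST control.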
In the case of CGTACA, the binding signal is reported as 1.27 fold enrichment (6-mer frequency, TF over GST control).
With ACTGCG the binding signal was 1.16 fold enrichment (6-mer frequency, TF over GST control).
In the case of AGATGC, the binding signal is reported as 1.09 fold enrichment (6-mer frequency, TF over GST control).
For GTTCAA, the binding signal was 1.22 fold enrichment (6-mer frequency, TF over GST control).
For TGACAT, the binding signal was 1.25 fold enrichment (6-mer frequency, TF over GST control).
With CCGGAA the binding signal was 5.42 fold enrichment (6-mer frequency, TF over GST control).
GTCTCT was tested, and the binding signal was 1.11 fold enrichment (6-mer frequency, TF over GST control).
In the case of CGACAT, the binding signal is reported as 1.42 fold enrichment (6-mer frequency, TF over GST control).
AACGAC was tested, and the binding signal was 1.02 fold enrichment (6-mer frequency, TF over GST control).
For GACCTG, the binding signal was 1.2 fold enrichment (6-mer frequency, TF over GST control).
CGACCA was tested, and the binding signal was 1.32 fold enrichment (6-mer frequency, TF over GST control).
GGAACT was tested, and the binding signal was 1.87 fold enrichment (6-mer frequency, TF over GST control).
For ACTCAC, the binding signal was 1.31 fold enrichment (6-mer frequency, TF over GST control).
In the case of GTACAT, the binding signal is reported as 1.28 fold enrichment (6-mer frequency, TF over GST control).
With ATGTGG the binding signal was 1.26 fold enrichment (6-mer frequency, TF over GST control).
GAACCC was tested, and the binding signal was 1.05 fold enrichment (6-mer frequency, TF over GST control).
For GGAAAA, the binding signal was 1.39 fold enrichment (6-mer frequency, TF over GST control).
With ATGTAC the binding signal was 1.3 fold enrichment (6-mer frequency, TF over GST control).
With ATGGAC the binding signal was 1.42 fold enrichment (6-mer frequency, TF over GST control).
In the case of TTCCGT, the binding signal is reported as 1.74 fold enrichment (6-mer frequency, TF over GST control).
For GTGCTC, the binding signal was 1.26 fold enrichment (6-mer frequency, TF over GST control).
With GTCTTC the binding signal was 1.46 fold enrichment (6-mer frequency, TF over GST control).
With GCAACT the binding signal was 1.12 fold enrichment (6-mer frequency, TF over GST control).
In the case of GTTCCC, the binding signal is reported as 1.23 fold enrichment (6-mer frequency, TF over GST control).
In the case of TCTGTC, the binding signal is reported as 1.19 fold enrichment (6-mer frequency, TF over GST control).
With TGGCAC the binding signal was 1.18 fold enrichment (6-mer frequency, TF over GST control).
With AACACG the binding signal was 1.19 fold enrichment (6-mer frequency, TF over GST control).
In the case of GAAGTT, the binding signal is reported as 1.82 fold enrichment (6-mer frequency, TF over GST control).
In the case of ACCTCG, the binding signal is reported as 1.23 fold enrichment (6-mer frequency, TF over GST control).
With CCGGCA the binding signal was 1.31 fold enrichment (6-mer frequency, TF over GST control).
ACCGTC was tested, and the binding signal was 1.15 fold enrichment (6-mer frequency, TF over GST control).
With TGCCTG the binding signal was 1.05 fold enrichment (6-mer frequency, TF over GST control).
For ATGTGC, the binding signal was 1.1 fold enrichment (6-mer frequency, TF over GST control).
CCTGCA was tested, and the binding signal was 1.68 fold enrichment (6-mer frequency, TF over GST control).
With CAGGAA the binding signal was 1.86 fold enrichment (6-mer frequency, TF over GST control).
With TGCCCC the binding signal was 1.11 fold enrichment (6-mer frequency, TF over GST control).
TAGGAA was tested, and the binding signal was 1.2 fold enrichment (6-mer frequency, TF over GST control).
With TGTCTC the binding signal was 1.18 fold enrichment (6-mer frequency, TF over GST control).
In the case of GTTTGA, the binding signal is reported as 1.15 fold enrichment (6-mer frequency, TF over GST control).

What follows are sequences tested against ETV1 (Homo sapiens, UniProt P50549 1-477) in the same assay as above. Settings: protein: recombinant; tags: N-terminal GST; dsDNA, one strand shown.
ETV1, sequence (P50549 whole entry): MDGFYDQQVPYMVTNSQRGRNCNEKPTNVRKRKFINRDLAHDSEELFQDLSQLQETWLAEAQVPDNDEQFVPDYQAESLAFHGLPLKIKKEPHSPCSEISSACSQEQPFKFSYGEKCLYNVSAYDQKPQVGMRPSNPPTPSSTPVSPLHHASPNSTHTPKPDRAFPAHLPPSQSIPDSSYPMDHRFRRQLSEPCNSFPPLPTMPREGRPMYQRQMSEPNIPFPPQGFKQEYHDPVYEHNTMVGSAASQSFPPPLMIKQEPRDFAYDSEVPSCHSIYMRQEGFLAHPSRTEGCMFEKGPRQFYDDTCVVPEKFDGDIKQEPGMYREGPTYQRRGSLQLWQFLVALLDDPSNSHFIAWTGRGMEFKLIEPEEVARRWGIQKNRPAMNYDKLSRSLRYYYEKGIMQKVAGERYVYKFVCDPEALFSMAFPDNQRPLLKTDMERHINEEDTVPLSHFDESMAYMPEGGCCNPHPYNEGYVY
How it was run: as §1
For CGTACA, the binding signal was 1.13 fold enrichment (6-mer frequency, TF over GST control).
With ACTGCG the binding signal was 1.27 fold enrichment (6-mer frequency, TF over GST control).
AGATGC was tested, and the binding signal was 1.05 fold enrichment (6-mer frequency, TF over GST control).
With GTTCAA the binding signal was 1.23 fold enrichment (6-mer frequency, TF over GST control).
For TGACAT, the binding signal was 1.23 fold enrichment (6-mer frequency, TF over GST control).
With CCGGAA the binding signal was 6.04 fold enrichment (6-mer frequency, TF over GST control).
With GTCTCT the binding signal was 1.27 fold enrichment (6-mer frequency, TF over GST control).
With CGACAT the binding signal was 1.37 fold enrichment (6-mer frequency, TF over GST control).
AACGAC was tested, and the binding signal was 1.15 fold enrichment (6-mer frequency, TF over GST control).
With GACCTG the binding signal was 1.21 fold enrichment (6-mer frequency, TF over GST control).
For CGACCA, the binding signal was 1.23 fold enrichment (6-mer frequency, TF over GST control).
In the case of GGAACT, the binding signal is reported as 2.03 fold enrichment (6-mer frequency, TF over GST control).
With ACTCAC the binding signal was 1.15 fold enrichment (6-mer frequency, TF over GST control).
With GTACAT the binding signal was 1.24 fold enrichment (6-mer frequency, TF over GST control).
For ATGTGG, the binding signal was 1.12 fold enrichment (6-mer frequency, TF over GST control).
In the case of GAACCC, the binding signal is reported as 1.19 fold enrichment (6-mer frequency, TF over GST control).
With GGAAAA the binding signal was 1.27 fold enrichment (6-mer frequency, TF over GST control).
With ATGTAC the binding signal was 1.35 fold enrichment (6-mer frequency, TF over GST control).
ATGGAC was tested, and the binding signal was 1.18 fold enrichment (6-mer frequency, TF over GST control).
With TTCCGT the binding signal was 1.82 fold enrichment (6-mer frequency, TF over GST control).
In the case of GTGCTC, the binding signal is reported as 1.29 fold enrichment (6-mer frequency, TF over GST control).
With GTCTTC the binding signal was 1.29 fold enrichment (6-mer frequency, TF over GST control).
GCAACT was tested, and the binding signal was 1.25 fold enrichment (6-mer frequency, TF over GST control).
With GTTCCC the binding signal was 1.39 fold enrichment (6-mer frequency, TF over GST control).
For TCTGTC, the binding signal was 1.23 fold enrichment (6-mer frequency, TF over GST control).
For TGGCAC, the binding signal was 1.11 fold enrichment (6-mer frequency, TF over GST control).
With AACACG the binding signal was 1.24 fold enrichment (6-mer frequency, TF over GST control).
With GAAGTT the binding signal was 1.63 fold enrichment (6-mer frequency, TF over GST control).
With ACCTCG the binding signal was 1.15 fold enrichment (6-mer frequency, TF over GST control).
For CCGGCA, the binding signal was 1.46 fold enrichment (6-mer frequency, TF over GST control).
In the case of ACCGTC, the binding signal is reported as 1.19 fold enrichment (6-mer frequency, TF over GST control).
With TGCCTG the binding signal was 1.49 fold enrichment (6-mer frequency, TF over GST control).
For ATGTGC, the binding signal was 1.05 fold enrichment (6-mer frequency, TF over GST control).
For CCTGCA, the binding signal was 1.28 fold enrichment (6-mer frequency, TF over GST control).
For CAGGAA, the binding signal was 1.74 fold enrichment (6-mer frequency, TF over GST control).
For TGCCCC, the binding signal was 1.19 fold enrichment (6-mer frequency, TF over GST control).
In the case of TAGGAA, the binding signal is reported as 1.13 fold enrichment (6-mer frequency, TF over GST control).
For TGTCTC, the binding signal was 1.22 fold enrichment (6-mer frequency, TF over GST control).
GTTTGA was tested, and the binding signal was 1.2 fold enrichment (6-mer frequency, TF over GST control).

Each sequence was assayed against T2, ERF (Homo sapiens, UniProt P50548 1-548) in the same assay as above. Settings: protein: recombinant; tags: N-terminal GST; dsDNA, one strand shown.
T2 sequence: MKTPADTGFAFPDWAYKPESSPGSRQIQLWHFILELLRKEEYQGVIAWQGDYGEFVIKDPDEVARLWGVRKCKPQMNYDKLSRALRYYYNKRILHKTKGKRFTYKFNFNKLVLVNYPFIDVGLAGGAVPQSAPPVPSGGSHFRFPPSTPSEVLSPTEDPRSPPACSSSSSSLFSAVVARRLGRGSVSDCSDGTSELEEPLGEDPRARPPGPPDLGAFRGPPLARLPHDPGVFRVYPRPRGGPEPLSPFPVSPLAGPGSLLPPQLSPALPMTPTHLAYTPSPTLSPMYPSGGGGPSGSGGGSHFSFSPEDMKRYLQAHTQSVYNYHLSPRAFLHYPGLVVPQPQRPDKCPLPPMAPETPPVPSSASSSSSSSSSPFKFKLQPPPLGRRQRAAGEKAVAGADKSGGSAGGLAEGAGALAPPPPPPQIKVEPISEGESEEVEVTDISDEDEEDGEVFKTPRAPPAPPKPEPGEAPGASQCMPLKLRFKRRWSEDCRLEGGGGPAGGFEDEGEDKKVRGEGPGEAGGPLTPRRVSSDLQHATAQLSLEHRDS
How it was run: as §1
With CGTACA the binding signal was 1.21 fold enrichment (6-mer frequency, TF over GST control).
In the case of ACTGCG, the binding signal is reported as 1.26 fold enrichment (6-mer frequency, TF over GST control).
In the case of AGATGC, the binding signal is reported as 1.23 fold enrichment (6-mer frequency, TF over GST control).
With GTTCAA the binding signal was 1.14 fold enrichment (6-mer frequency, TF over GST control).
For TGACAT, the binding signal was 1.21 fold enrichment (6-mer frequency, TF over GST control).
With CCGGAA the binding signal was 4.48 fold enrichment (6-mer frequency, TF over GST control).
GTCTCT was tested, and the binding signal was 1.16 fold enrichment (6-mer frequency, TF over GST control).
In the case of CGACAT, the binding signal is reported as 1.34 fold enrichment (6-mer frequency, TF over GST control).
AACGAC was tested, and the binding signal was 1.14 fold enrichment (6-mer frequency, TF over GST control).
For GACCTG, the binding signal was 1.13 fold enrichment (6-mer frequency, TF over GST control).
CGACCA was tested, and the binding signal was 1.19 fold enrichment (6-mer frequency, TF over GST control).
GGAACT was tested, and the binding signal was 1.48 fold enrichment (6-mer frequency, TF over GST control).
For ACTCAC, the binding signal was 1.25 fold enrichment (6-mer frequency, TF over GST control).
For GTACAT, the binding signal was 1.36 fold enrichment (6-mer frequency, TF over GST control).
For ATGTGG, the binding signal was 1.15 fold enrichment (6-mer frequency, TF over GST control).
In the case of GAACCC, the binding signal is reported as 1.03 fold enrichment (6-mer frequency, TF over GST control).
In the case of GGAAAA, the binding signal is reported as 1.12 fold enrichment (6-mer frequency, TF over GST control).
In the case of ATGTAC, the binding signal is reported as 1.19 fold enrichment (6-mer frequency, TF over GST control).
ATGGAC was tested, and the binding signal was 1.13 fold enrichment (6-mer frequency, TF over GST control).
For TTCCGT, the binding signal was 1.61 fold enrichment (6-mer frequency, TF over GST control).
For GTGCTC, the binding signal was 1.28 fold enrichment (6-mer frequency, TF over GST control).
GTCTTC was tested, and the binding signal was 1.29 fold enrichment (6-mer frequency, TF over GST control).
GCAACT was tested, and the binding signal was 1.07 fold enrichment (6-mer frequency, TF over GST control).
With GTTCCC the binding signal was 1.31 fold enrichment (6-mer frequency, TF over GST control).
With TCTGTC the binding signal was 1.31 fold enrichment (6-mer frequency, TF over GST control).
In the case of TGGCAC, the binding signal is reported as 1.21 fold enrichment (6-mer frequency, TF over GST control).
In the case of AACACG, the binding signal is reported as 1.14 fold enrichment (6-mer frequency, TF over GST control).
For GAAGTT, the binding signal was 1.47 fold enrichment (6-mer frequency, TF over GST control).
For ACCTCG, the binding signal was 1.2 fold enrichment (6-mer frequency, TF over GST control).
For CCGGCA, the binding signal was 1.28 fold enrichment (6-mer frequency, TF over GST control).
With ACCGTC the binding signal was 1.25 fold enrichment (6-mer frequency, TF over GST control).
In the case of TGCCTG, the binding signal is reported as 1.46 fold enrichment (6-mer frequency, TF over GST control).
With ATGTGC the binding signal was 1.15 fold enrichment (6-mer frequency, TF over GST control).
CCTGCA was tested, and the binding signal was 1.08 fold enrichment (6-mer frequency, TF over GST control).
In the case of CAGGAA, the binding signal is reported as 1.42 fold enrichment (6-mer frequency, TF over GST control).
With TGCCCC the binding signal was 1.15 fold enrichment (6-mer frequency, TF over GST control).
With TAGGAA the binding signal was 1.17 fold enrichment (6-mer frequency, TF over GST control).
With TGTCTC the binding signal was 1.2 fold enrichment (6-mer frequency, TF over GST control).
With GTTTGA the binding signal was 1.23 fold enrichment (6-mer frequency, TF over GST control).
